# Screening data: PubChem BioAssay, National Center for Advancing Translational Sciences (NCATS)
# Only some compounds are listed: those with a hit (about 8.3% of all), similar ones and a draw of the others.
# SW480 rereplic – A quantitative high throughput screen for small molecules that induce DNA re-replication in SW480 colon adenocarcinoma cells; SW480 DNA re-replication, Hoechst DNA content imaging, 48 h; Potency, µM (top dose mostly 46.1 µM), for inactives: at the top dose re-replication activation, hits mostly activators; hit rate 1.8% among 340,000; also: potency is read from the fitted curve at half-maximal effect; % of control where 0% means no effect; nearly all actives have a fitted effect of over 55% in size
#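 Treated cells incubate 48 hr (37 C, 5% CO2), are stained 40 min with Hoechst, and nuclear fluorescence is enumerated; a rise in nuclei with high DNA signal marks re-replication.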
# Gal4-VP16 FLuc – VP16 counterscreen qHTS for inhibitors of ROR gamma transcriptional activity; Drosophila S2 Gal4-VP16 UAS-luciferase, luminescence, 20 h; Potency, µM (highest dose often 53.6 µM), without a hit: at the highest dose activity, negative = inhibition, actives largely listed as inhibitors; hit rate 3.5% among 310,000; AID 2546, 2010;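 also: Gal4-VP16 expression switched on by copper sulfate through the metallothionein promoter; potency is read from the fitted curve at half-maximal effect; % is scaled to controls: 0 for no effect and ±100 for the full control effect; nearly all actives have a fitted effect of over 50% in size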
# Giardia kill – Small Molecules that selectively kill Giardia lamblia: qHTS; Giardia lamblia trophozoite viability; activity change, % at 7.66 µM, hits read low; hit rate 0.15% among 340,000; in the data active = activity change below about -80%; inconclusive = between about -30% and that limit;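 also: parasites exposed to compound for two days anaerobically before the ATP read; % is scaled to controls: 0 for no effect and ±100 for the full control effect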
#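 Luminescence from cellular ATP indicates surviving trophozoites (100 cells/well) following 48 hrs anaerobic compound treatment at 37 deg C; signal develops 15-30 min at room temperature.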
# MCF10A rerep – A quantitative high throughput screen for small molecules that induce DNA re-replication in MCF 10a normal breast cells; MCF 10A DNA re-replication, Hoechst nuclear intensity, 48 h; Potency, µM (doses to about 46.1 µM), for the others: at the top dose activity, positive = re-replication, hits mostly activators; hit rate 2.9% among 350,000; AID 624296, 2012; also: potency is read from the fitted curve at half-maximal effect; % of control where 0% means no effect; nearly all actives have a fitted effect of over 50% in size
# Chronic BCR inh – qHTS Assay to Find Inhibitors of Chronic Active B-Cell Receptor Signaling; ABC-DLBCL IkBa-CBG/CBR reporter, luminescence ratio, 4 h; Potency, µM (top dose mostly 46.1 µM), for the others: at the highest dose activity change, negative = inhibition, most hits filed as inhibitors; hit rate 0.05% among 340,000; active = well fitted inhibition curve with a large enough effect in the signal ratio, with a control signal flat, not every such curve was filed as active; inconclusive = small, poorly fitted or top-dose-only effect, or effect the other way, or a change in a side signal; the % refers to the signal ratio;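 also: potency is read from the fitted curve at half-maximal effect; plate controls were basal doxycycline-induced cells for no effect and cells given 10 µM MG132 for full effect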
#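 TMD8 ABC-DLBCL cells carrying doxycycline-inducible green luciferase fused to IkappaBalpha plus unfused red luciferase were exposed to compounds (up to 46 uM) for 4 hrs at 37C. Activity came from the overlap-corrected green/red luminescence ratio.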
# RORg inh – qHTS for inhibitors of ROR gamma transcriptional activity; Drosophila S2 Gal4-RORgamma UAS-luciferase reporter, 20 h; Potency, µM (top dose mostly 53.6 µM), for the others: top-dose activity change, negative = inhibition, most hits filed as inhibitors; hit rate 5.4% among 310,000; also: potency is read from the fitted curve at half-maximal effect; % is scaled to controls: 0 for no effect and ±100 for the full control effect; nearly all actives have a fitted effect of over 60% in size
# Target sequence (P51450 whole entry, looked up, the tested form may be a part): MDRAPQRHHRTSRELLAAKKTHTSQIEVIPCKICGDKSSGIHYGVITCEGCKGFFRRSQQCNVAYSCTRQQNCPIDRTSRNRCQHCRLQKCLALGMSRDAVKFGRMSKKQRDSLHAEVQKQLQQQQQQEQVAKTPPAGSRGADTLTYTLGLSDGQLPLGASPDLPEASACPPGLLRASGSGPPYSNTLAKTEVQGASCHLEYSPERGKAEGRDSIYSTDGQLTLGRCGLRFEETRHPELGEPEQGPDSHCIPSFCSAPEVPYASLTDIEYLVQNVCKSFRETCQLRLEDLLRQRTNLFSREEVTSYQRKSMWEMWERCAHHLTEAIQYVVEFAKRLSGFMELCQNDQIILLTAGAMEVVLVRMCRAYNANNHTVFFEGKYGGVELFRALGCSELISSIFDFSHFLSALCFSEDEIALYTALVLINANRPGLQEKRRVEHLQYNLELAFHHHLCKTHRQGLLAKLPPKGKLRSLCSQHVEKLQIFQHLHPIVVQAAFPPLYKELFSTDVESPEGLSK
#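 Schneider cells (Drosophila), stable Gal4 DBD–ROR gamma + UAS-luc; 1 hr cmpd preincubation; Cu2+ induction 700 uM final; 20 hr ambient; luminescence.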
# Active calls of the source: *; ? = inconclusive; · = no result given; [ ] = dose if it differs, or a comment. Unless noted, calls follow the shape of the dose curve; as a rule, active = well fitted curve in the direction sought with a large enough effect; inconclusive = small, poorly fitted or top-dose-only effect, or another doubt; inactive = no such curve, though single readings can be large; an effect the other way counts as inactive or inconclusive.
SMILES,SW480 rereplic,Gal4-VP16 FLuc,Giardia kill,MCF10A rerep,Chronic BCR inh,RORg inh
Cc1cccc(NC(=O)CSc2nc3ccccc3nc2N2CCCC2)c1,25%,2%,-16,21µM*,?,-5%
O=C(CN(CC1CCCO1)C(=O)c1nsc(Cl)c1Cl)NC1CCCC1 (centres undefined),-14%,-2%,-6,6%,?,0%
c1ccc(-c2noc(-c3ccc4c(c3)OCO4)n2)nc1,?,3.2µM*,?,?,?,3.2µM*
COc1cc(CNn2c(C)n[nH]c2=S)cc(Br)c1OCc1ccc(F)cc1,-4%,-2%,7,3%,-15%,10µM*
Cc1nc(SCc2ccccc2)nc2c1CCC2,5%,-4%[10 µM],14,16%,?,38%
CCOc1cc(/C=C/c2cc(C(=O)O)c3ccccc3n2)ccc1O,·,?,?,-2%,?,?
O=C(CN1C(=O)c2cccnc2Oc2ccc(Cl)cc21)N1CCOCC1,-4%,-5%,17,1%,-1%,-13%
Cc1nnc2sc(-c3cccc(F)c3)nn2c1=O,-7%,4%,14,1%,6%,-11%
CCc1cc2cc3c(cc2nc1SCC(=O)Nc1nnc(C)s1)OCCO3,16µM*,?,7,3.3µM*,2%,?
COc1ccc(NC(=O)c2cc(C(C)C)on2)c(OC)c1,-12%,7.1µM*,-24,-3%,?,?
COc1ccc(C2SCC(=O)N2CCc2ccc(OC)c(OC)c2)cc1 (centres undefined),10µM*,2.8µM*,-18,0.52µM*,?,?
CC(C)(C)CC(=O)NC(=S)NCc1ccccc1,-2%,8.9µM*,19,?,9%,1.1µM*
O=C(COc1ccc(Br)cc1Br)NC(=S)Nc1cccc(CO)c1,-231%,8.9µM*,-10,-3%,?,1.4µM*
COc1ccc(-c2sc3ccccc3c2/C=C/c2ccncc2)cc1,1%,·,-22,7.3µM*,0%,·
COc1cccc(N2CC(NC(=O)c3ccc(S(=O)(=O)N4CCOCC4)cc3)CC2=O)c1 (centres undefined),·,·,·,·,-3%,·
CCCCOCCCNc1ncnc2c1[nH]c1ccccc12,?,10µM*,-16,?,1%,?
O=C(N/N=C/c1cccc([N+](=O)[O-])c1)c1cccc(Br)c1,-2%,15%,13,22%,0%,?
CCC(=O)NC(=S)Nc1ccccc1C(F)(F)F,-5%,·,0,0%,·,·
Cc1ccc(S(=O)(=O)/N=C2/C=C(C3C(=O)CC(C)(C)CC3=O)C(=O)c3ccccc32)cc1,?,?,12,?,?,11µM*
COc1ccc(-n2ncc3c2CC(C)(C)CC3NC(=O)c2cnc(C)cn2)cc1 (centres undefined),-4%,-9%,22,2%,0%,15%
CNC[C@H](CC1CCCCC1)NC[C@H](Cc1ccccc1)NCCC12CC3CC(CC(C3)C1)C2,-5%,?,-11,?,-23%,20µM*
COc1ccccc1/C=N/NC(=O)CO,-4%,-13%[10 µM],-16,6%,2%,-19%
Cc1ccc(C(C)C)c(OC/C(O)=C(\C#N)c2nc3ccccc3[nH]2)c1,?,?,-3,16µM*,-10%,2.2µM*
O=c1cc(SCc2ccc(Cl)cc2Cl)nc[nH]1,-8%,·,-2,15%,·,·
Oc1ccccc1/C=N/Nc1nc2ccccc2o1,?,4µM*,-1,7%,?,0.5µM*
SMILES,SW480 rereplic,Gal4-VP16 FLuc,Giardia kill,MCF10A rerep,Chronic BCR inh,RORg inh
Cc1nn(-c2ccccc2)c(C)c1/C=N/NC(=O)c1cc(-c2ccc(Cl)s2)[nH]n1,5.2µM*,-22%,4,3.7µM*,1%,?
O=C(CSc1ncccn1)NC1CCCc2ccccc21 (centres undefined),?,-6%,-13,-7%,-9%,23%
COc1ccc2c(c1)OC[C@H]1[C@H]2N2C(=O)c3cc(OC)ccc3NC(=O)[C@@]2(C)[C@H]1c1ccccc1,?,·,-21,16µM*,?,·
CC(=O)Nc1cccc(OCc2cnc(Cl)s2)c1,13%,-15%,10,0.15µM*,?,4%
CN(C)c1ccc(/C=C(/NC(=O)c2ccccc2)C(=O)NCCCn2ccnc2)cc1,-4%,-2%,7,0%,1%,25%
O=[n+]1cc(-c2ccc(Br)cc2)n([O-])c2c1CCC2,-2%,-13%,-7,2%,0%,20%
CN(C)CCn1c(=S)[nH]c2ccccc2c1=O,0%,-8%,8,8%,-2%,5%
CC(C)N(C(=O)[C@H]1C[C@H](CC(=O)NCc2cccc(C(F)(F)F)c2)C(=O)N2CCc3c([nH]c4ccc(Cl)cc34)[C@]12C)C(C)C,-22%,·,-16,0%,?,·
COc1cc(CC(=O)OCC(=O)c2ccc3c(c2)OCCO3)cc(OC)c1OC,3.3µM*,-2%,-25,1.3µM*,?,7%
Cc1cc(C=C2C(=O)c3ccccc3C2=O)c(C)n1C,-6%,14%,-9,14%,?,?
O=C(Nc1nncs1)C1CCCC1,-1%,·,56,-4%,·,·
CCCN1C(=O)/C(=C/c2ccc(N3CCCC3)c(C)c2)NC1=S,?,-3%,4,?,-1%,24%
CCn1cc(C(=O)N(C)Cc2ccc(OC(F)F)cc2)c(=O)c2ccc(C)nc21,13%,4%,2,-5%,?,22%
COc1ccccc1N/C=C/c1onc(C)c1[N+](=O)[O-],14%,?,0,2%,-10%,11µM*
CC(NC(=O)c1ccc(Cl)cc1)C(=O)NC1=NCCS1 (centres undefined),0%,-1%,5,17%,8%,-8%
CC(C)c1ccc(NC(=S)NN2C(C)CCCC2C)cc1 (centres undefined),-6%,6.3µM*,-8,?,-1%,1.6µM*
CC(C)C(C(=O)NCC1CCCO1)N(C(=O)CNS(=O)(=O)c1ccccc1)c1ccc(F)cc1 (centres undefined),-1%,1%,3,15%,12%,17%
CCN1CCC(O)(/C=C/c2ccc(C(C)C)cc2)C(C(=O)/C=C/c2ccc(C(C)C)cc2)C1 (centres undefined),?,·,-11,12µM*,·,·
CC(C)N(C1=N/C(=C\c2ccco2)C(=O)N1c1ccccc1)C(C)C,?,14%,11,7.3µM*,?,-21%
CCOC(=O)C1=C(N)Oc2ccc3ccccc3c2C1c1ccc(O)cc1 (centres undefined),1%,-4%,-13,18µM*,-30%,44%
C=CC[C@H](CC(=O)N[C@H](CO)Cc1ccccc1)C(=O)N[C@@H](COC(=O)[C@@H](CC=C)CC(=O)OC(C)(C)C)Cc1c[nH]c2ccccc12,15%,·,-2,29%,0%,·
